Source: PubChem BioAssay (NCATS)
Several values for one entry are separate records, joined by “and”; a condition that tells them apart may be missing. Identical values can stand only once. Records with an inconclusive call do not appear. Entries that show only a call come without a potency. More than one record can exist for a structure, and the calls need not agree. Activity calls are given as the source filed them. Calls come from the whole dose curve; as a rule, active = well fitted curve in the direction sought with a large enough effect; inconclusive = small, poorly fitted or top-dose-only effect, or another doubt; inactive = no such curve, though single readings can be large; an effect the other way counts as inactive or inconclusive.

Key:
[1] = target: Calcium and integrin-binding protein 1 (Homo sapiens) (UniProt Q99828); test: Primary qHTS for Identification of Calcium Integrin Binding Protein 1 (CIB1) Competitor (AID 1508620); conditions: CIB1-GST / FITC-alphaIIb peptide fluorescence polarization; series mostly up to 57.7 µM;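 note: GST tagged CIB1 binding a fluorescein labelled alphaIIb integrin peptide tracer; top concentration of the series differs between compounds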
Sequence of Calcium and integrin-binding protein 1 (Homo sapiens) (Q99828 whole entry, looked up): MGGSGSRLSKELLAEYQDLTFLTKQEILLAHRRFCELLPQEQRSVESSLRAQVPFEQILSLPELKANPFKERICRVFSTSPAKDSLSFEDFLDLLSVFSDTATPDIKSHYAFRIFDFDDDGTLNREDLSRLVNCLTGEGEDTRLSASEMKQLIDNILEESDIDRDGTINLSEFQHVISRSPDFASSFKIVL
How it was run: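 Fluorescence polarization competition: GST-tagged CIB1 (1 uM final) preincubated with compound 15 min at room temperature, then FITC-labelled alphaIIb peptide (100 nM final) added. After 15 min at room temperature, polarization read at Ex 480/Em 540.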

[2] = Primary qHTS for inhibitors of nuclear receptor binding SET domain protein 2 (NSD2) in an isogenic RCH-ACV NSD2 p.E1099K mutant (9B) (AID 1645876); conditions: RCH-ACV NSD2 E1099K (9B) viability, CellTiter-Glo, 72 h; series mostly up to 44.9 µM; note: nearly all actives have a fitted effect of over 70% in size; note: potency is the fitted concentration of half-maximal effect
[3] = Primary qHTS for inhibitors of nuclear receptor binding SET domain protein 2 (NSD2) in an RCH-ACV wild type WT cells (2C) (AID 1645877); conditions: RCH-ACV (leukaemia line) NSD2 WT (2C) viability, CellTiter-Glo, 72 h; series mostly up to 44.9 µM; note: nearly all actives have a fitted effect of over 70% in size; note: potency is the fitted concentration of half-maximal effect

COC(=O)C1=CO[C@@H](O[C@@H]2O[C@H](CO)[C@@H](O)[C@H](O)[C@H]2O)[C@@H]2[C@@H](C)[C@@H](O)C(O)[C@H]12 (some centres not stated)
Potency [1]: inactive
Potency [2]: inactive
Potency [3]: inactive

CC(=O)O[C@H]1[C@H](OC(=O)C(C)C)[C@]2(C)OC3(CC[C@]2(C)[C@H]2CCC[C@]4(CO4)[C@]12C)COC(=O)C3 (some centres not stated)
Potency [1]: inactive
Potency [2]: inactive
Potency [3]: inactive

O=C(O)CCc1cccc(O)c1O[C@@H]1O[C@H](CO)[C@@H](O)[C@H](O)[C@H]1O
Potency [1]: inactive
Potency [2]: inactive
Potency [3]: inactive

CC(O)CCc1ccc(O[C@@H]2O[C@H](CO)[C@@H](O)[C@H](O)[C@H]2O)cc1 (some centres not stated)
Potency [1]: inactive
Potency [2]: inactive
Potency [3]: inactive

CCC1OC(=O)C(C)CC(C)C(=O)/C(C)=C/C(C)C(=O)/C=C/C1(C)O (configuration not stated)
Potency [1]: inactive
Potency [2]: inactive
Potency [3]: inactive

O=C(CCc1ccccc1)c1c(O)c([C@@H]2O[C@H](CO)[C@@H](O)[C@H](O)[C@H]2O)c(O)c([C@@H]2O[C@H](CO)[C@@H](O)[C@H](O)[C@H]2O)c1O
Potency [1]: inactive
Potency [2]: inactive
Potency [3]: inactive

C[C@@H]1CC[C@]2(C(=O)O[C@@H]3O[C@H](CO[C@@H]4O[C@H](CO)[C@@H](O)[C@H](O)[C@H]4O)[C@@H](O)[C@H](O)[C@H]3O)CC[C@]3(C)C(=CCC4[C@@]5(C)CC[C@H](O)[C@](C)(C(=O)O)C5CC[C@]43C)[C@@H]2[C@]1(C)O (some centres not stated)
Potency [1]: inactive
activity change, negative = viability loss [2]: -2.63% [at 9.23 µM] (inactive)
activity change, negative = cell killing [3]: -8.35% [at 9.23 µM] (inactive)

CC(C)(OC1OC(CO)C(O)C(O)C1O)C1CCC(O)(CO)C2CC(=O)C(C)(O)C2C1 (configuration not stated)
Potency [1]: inactive
Potency [2]: inactive
Potency [3]: inactive

O=C(O)C[C@H]1CCC(=O)[C@@H]1C/C=C\CCO
Potency [1]: inactive
Potency [2]: inactive
Potency [3]: inactive

C/C(=C/CO)CC[C@H]1[C@]2(C)C[C@H](O)CC(C)(C)[C@H]2CC[C@]1(C)O
Potency [1]: inactive
Potency [2]: inactive
Potency [3]: inactive

Cc1occc(=O)c1O[C@@H]1O[C@H](CO)[C@@H](O)[C@H](O)[C@H]1O
Potency [1]: inactive
Potency [2]: inactive
Potency [3]: inactive

CC1=CC(=O)C2C(C)(C)CCC[C@]2(C)[C@H]1CC[C@H](C)CC(=O)O (some centres not stated)
Potency [1]: inactive
Potency [2]: inactive
Potency [3]: inactive

OC[C@H]1O[C@@H](OCCc2ccccc2)[C@H](O[C@@H]2OC[C@@H](O)[C@H](O)[C@H]2O)[C@@H](O)[C@@H]1O
Potency [1]: inactive
Potency [2]: inactive
Potency [3]: inactive

CC(C)CC[C@@H](O)[C@](C)(O)[C@H]1CC[C@@]2(O)C3=CC(=O)[C@@H]4C[C@@H](O)[C@@H](O)C[C@]4(C)[C@H]3CC[C@]12C
Potency [1]: inactive
Potency [2]: inactive
Potency [3]: inactive

COc1cc(C2Oc3c(OC)cc(/C=C/C(=O)OC4CC(O)(C(=O)O)CC(O)C4O)cc3C2CO)ccc1O (configuration not stated)
Potency [1]: inactive
Potency [2]: inactive
Potency [3]: inactive

O=S(=O)(O)c1ccc(Nc2ncnc3c2ncn3[C@@H]2O[C@H](CO)[C@@H](O)[C@H]2O)cc1
Potency [1]: inactive
Potency [2]: inactive
Potency [3]: inactive

C=C1CCC2C(C)(C(=O)O)CCCC2(C)C1CC/C(C)=C\CO (configuration not stated)
Potency [1]: inactive
Potency [2]: inactive
Potency [3]: inactive

C=C1C[C@H](O)[C@@H](O)[C@@]2(C)C1[C@@H](O)[C@H]1OC(=O)C3[C@@H](C)[C@@H](O)[C@H](O)C2[C@]31C (some centres not stated)
Potency [1]: inactive
Potency [2]: inactive
Potency [3]: inactive

CC(/C=C/C=C(\C)C(=O)O[C@@H]1O[C@H](CO[C@@H]2O[C@H](CO)[C@@H](O)[C@H](O)[C@H]2O)[C@@H](O)[C@H](O)[C@H]1O)=C\C=C\C=C(C)\C=C\C=C(/C)C(=O)O[C@@H]1C[C@](O)(C(=O)O)C[C@@H](O)[C@H]1OC(=O)/C=C/c1ccc(O)c(O)c1
Potency [1]: inactive
activity change, negative = viability loss [2]: -6.13% [at 9.23 µM] (inactive)
activity change, negative = cell killing [3]: -16.8% [at 9.23 µM] (inactive)

C=C[C@@](C)(CCC=C(C)C)O[C@@H]1O[C@H](CO[C@@H]2OC[C@H](O)[C@H](O)[C@H]2O)[C@@H](O)[C@H](O)[C@H]1O
Potency [1]: inactive
Potency [2]: inactive
Potency [3]: inactive

COc1ccc(CCC(=O)O)c(O[C@@H]2O[C@H](CO)[C@@H](O)[C@H](O)[C@H]2O)c1
Potency [1]: inactive
Potency [2]: inactive
Potency [3]: inactive

CC12CC34CC(O)C5C(CO)(CO)CC(=O)CC5(C)C3CC1C2C4 (configuration not stated)
Potency [1]: inactive
Potency [2]: inactive
Potency [3]: inactive

NC(=O)C(O[C@@H]1O[C@H](CO[C@@H]2O[C@H](CO)[C@@H](O)[C@H](O)[C@H]2O)[C@@H](O)[C@H](O)[C@H]1O)c1ccccc1 (some centres not stated)
Potency [1]: inactive
Potency [2]: inactive
Potency [3]: inactive

CC1=CC(=O)CC(C)(C)C1/C=C/C(C)OC1OC(COC2OCC(O)C(O)C2O)C(O)C(O)C1O (configuration not stated)
Potency [1]: inactive
Potency [2]: inactive
Potency [3]: inactive

Cc1noc2c1-c1ccccc1C(c1ccc(Cl)cc1)=N[C@H]2CC(N)=O
Potency [1]: inactive
Potency [2]: inactive and 590 nM (active)
Potency [3]: inactive and 525 nM (active)

COC(=O)C(CC1(O)c2ccccc2N2C(=O)C(C)(C)N(O)C21)n1cnc2ccccc2c1=O (configuration not stated)
Potency [1]: inactive
Potency [2]: inactive
Potency [3]: inactive

CC1C2=CC(=O)OC2(O)CC2C1C(O)CC1C(C)(CO)CCCC21C (configuration not stated)
Potency [1]: inactive
Potency [2]: inactive
Potency [3]: inactive

Cc1ncc([N+](=O)[O-])n1C[C@H](O)CN1CCOCC1
Potency [1]: inactive
Potency [2]: inactive
Potency [3]: inactive

C/C(=C\CO)CC/C=C(\C)C(=O)O[C@@H]1O[C@H](CO)[C@@H](O)[C@H](O)[C@H]1O
Potency [1]: inactive
Potency [2]: inactive
Potency [3]: inactive

COc1c(-c2ccc(O)cc2)cc(OC)c2c1oc1cc(O)c(OC3OC(CO)C(O)C3O)cc12 (configuration not stated)
Potency [1]: inactive
Potency [2]: inactive
Potency [3]: inactive

CCC(C)C(=O)OC[C@H]1O[C@H](O[C@H]2O[C@H](CO)[C@@H](O)[C@H](O)[C@H]2O)[C@H](O)[C@@H](O)[C@@H]1O (some centres not stated)
Potency [1]: inactive
Potency [2]: inactive
Potency [3]: inactive

Cc1sc(C)c(C(=O)NC2(c3ccc(C(=O)O)cc3)CC2)c1Cc1ccc(C(F)(F)F)cc1
Potency [1]: inactive
Potency [2]: inactive
Potency [3]: inactive

O=C(OC[C@H]1O[C@@H](Oc2ccccc2CO)[C@H](O)[C@@H](O)[C@@H]1O)c1ccccc1
Potency [1]: inactive
Potency [2]: inactive
Potency [3]: inactive

CC(C)Oc1ccc(-c2nc(-c3cccc4c3CCC4NCCC(=O)O)no2)cc1C#N (configuration not stated)
Potency [1]: inactive
Potency [2]: inactive
Potency [3]: inactive

CC1=C2CC(O)(C(C)(C)O)C(O[C@@H]3O[C@H](CO)[C@@H](O)[C@H](O)[C@H]3O)CC(C)C2CC1=O (some centres not stated)
Potency [1]: inactive
Potency [2]: inactive
Potency [3]: inactive

CC1(C)CCC[C@]2(C)C1CC=C(CO)[C@H]2CC/C(=C/CO)CO (some centres not stated)
Potency [1]: inactive
Potency [2]: inactive
Potency [3]: inactive

CC(C)c1ccc2c(c1)C(O)CC1C(C)(CO)CCCC21C (configuration not stated)
Potency [1]: inactive
Potency [2]: inactive
Potency [3]: inactive

CNc1nc(Cc2ccccc2)nc2c1CCNC[C@@H]2C
Potency [1]: inactive
Potency [2]: inactive
Potency [3]: inactive

CC1=C(C(=O)OC2OC(COC3OC(CO)C(O)C(O)C3O)C(O)C(O)C2O)C(C)(C)CCC1 (configuration not stated)
Potency [1]: inactive
Potency [2]: inactive
Potency [3]: inactive

COC1OC(O)C2(CCC3(O2)C(C)CC2OC(=O)C4(C)CCCC3(C)C24)C1O (configuration not stated)
Potency [1]: inactive
Potency [2]: inactive
Potency [3]: inactive

COc1cc(C(=O)OC[C@@]2(O)CO[C@@H](O[C@H]3[C@H](Oc4ccc(O)cc4)O[C@H](CO)[C@@H](O)[C@@H]3O)[C@@H]2O)cc(OC)c1O
Potency [1]: inactive
Potency [2]: inactive
Potency [3]: inactive

C=C[C@H]1[C@H](O[C@@H]2O[C@H](CO)[C@@H](O)[C@H](O)[C@H]2O)OC=C(C(=O)OC)[C@H]1CCO
Potency [1]: inactive
Potency [2]: inactive
Potency [3]: inactive

O=C1C(Cl)=C(N2CCOCC2)C(=O)N1c1ccc(Cl)c(Cl)c1
Potency [1]: inactive
Potency [2]: 7.96 µM (active)
Potency [3]: 8.93 µM (active)

COC(=O)c1c(CC=C(C)C)c(OC2OC(CO)C(O)C(O)C2O)c2ccccc2c1OC1OC(CO)C(O)C(O)C1O (configuration not stated)
Potency [1]: inactive
Potency [2]: inactive
Potency [3]: inactive

CC1(C)CC[C@]2(C(=O)O[C@@H]3O[C@H](CO)[C@@H](O)[C@H](O)[C@H]3O)CC[C@]3(C)C(=CCC4[C@@]5(C)C[C@H](O)[C@H](O[C@@H]6O[C@H](C(=O)O)[C@@H](O)[C@H](O)[C@H]6O)[C@@](C)(CO)C5CC[C@]43C)C2C1 (some centres not stated)
activity change, negative = inhibition [1]: 0.901% [at 12.4 µM] (inactive)
activity change, negative = viability loss [2]: -12.9% [at 9.23 µM] (inactive)
activity change, negative = cell killing [3]: -7.01% [at 9.23 µM] (inactive)

C[C@@H]1O[C@@H](OC(=O)Cc2ccccc2)[C@H](O)[C@H](O)[C@H]1O
Potency [1]: inactive
Potency [2]: inactive
Potency [3]: inactive

COc1cc(C2OCC3(O)C(c4ccc(O[C@@H]5O[C@H](CO)[C@@H](O)[C@H](O)[C@H]5O)c(OC)c4)OCC23O)ccc1O (some centres not stated)
Potency [1]: inactive
Potency [2]: inactive
Potency [3]: inactive

O=C(O)CCc1c(C(=O)O)[nH]c2cc(Cl)cc(Cl)c12
Potency [1]: inactive
Potency [2]: inactive
Potency [3]: inactive

C[C@@H]1CC[C@]2(C(=O)O)CC[C@]3(C)C(=CCC4[C@@]5(C)C[C@@H](O)[C@H](O)[C@@](C)(CO)C5CC[C@]43C)C2[C@H]1C (some centres not stated)
Potency [1]: inactive
Potency [2]: inactive
Potency [3]: inactive

O=C(/C=C/N1C[C@@H]2C[C@@H]1CN2c1ccccn1)c1ccccc1O
Potency [1]: inactive
Potency [2]: inactive
Potency [3]: inactive

C=C[C@H]1[C@H](O[C@@H]2O[C@H](CO)[C@@H](O)[C@H](O)[C@H]2O)OC=C(C(=O)OC)[C@H]1CC=O
Potency [1]: inactive
Potency [2]: inactive
Potency [3]: inactive

CC1=C2C(=O)C=C(CO[C@@H]3O[C@H](CO)[C@@H](O)[C@H](O)[C@H]3O)[C@@H]2[C@H]2OC(=O)[C@H](C)[C@@H]2[C@@H](O)C1
Potency [1]: inactive
Potency [2]: inactive
Potency [3]: inactive

CC(=O)/C=C/[C@H]1[C@](C)(O)[C@@H](O)[C@H](O)C2C(C)(C)CCC[C@@]21C (some centres not stated)
Potency [1]: inactive
Potency [2]: inactive
Potency [3]: inactive

C[C@]12CC/C(=N\OCC(=O)O)C=C1CC[C@@H]1[C@@H]2[C@@H](O)C[C@@]2(C)[C@H]1CC[C@]2(O)C(=O)CO
Potency [1]: inactive
Potency [2]: inactive
Potency [3]: 9.16 µM (active)
